Data from the supplement of paper PMC6555819.

Key:
Test in all cases: PBM binding z-score (relative to random genomic background probes); higher = stronger binding; sequences stand for … in GC…GCGATTGACAGCGTAGAATGAAGG
[1] = tested on: FXR:RXRa (NR concentration 270 nM, RXRa partner concentration 90 nM)
Outline: (§1)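 Binding buffer was PBS pH 7.4 with 2% milk, 0.02% Triton X-100, 1 mM DTT, 0.2 mg/mL BSA and 0.4 mg/ml salmon testes DNA. In it, ligand-free nuclear receptor dimers were incubated 1 h on custom Agilent 4×180K protein-binding microarrays carrying double-stranded probes. Antibodies against each partner (one per run) detected binding, and z-scores were calculated against random background probes after regression normalization of scanned fluorescence.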

[2] = tested on: LXRa:RXRa (NR concentration 270 nM, RXRa partner concentration 90 nM)
Outline: as §1

[3] = tested on: LXRa homodimer (NR concentration 270 nM)
Outline: as §1

[4] = tested on: LXRb:RXRa (NR concentration 270 nM, RXRa partner concentration 90 nM)
Outline: as §1

[5] = tested on: LXRb homodimer (NR concentration 270 nM)
Outline: as §1

[6] = tested on: PPARa:RXRa (NR concentration 270 nM, RXRa partner concentration 90 nM)
Outline: as §1

[7] = tested on: PPARg:RXRa (NR concentration 180 nM, RXRa partner concentration 90 nM)
Outline: as §1

[8] = tested on: PPARg:RXRa 270nM:90nM, anti-RXR (NR concentration 270 nM, RXRa partner concentration 90 nM)
Outline: as §1

[9] = tested on: PPARg:RXRa 30nM:10nM, anti-RXR (NR concentration 30 nM, RXRa partner concentration 10 nM)
Outline: as §1

[10] = tested on: PPARg:RXRa 90nM:30nM, anti-RXR (NR concentration 90 nM, RXRa partner concentration 30 nM)
Outline: as §1

[11] = tested on: PPARg:RXRa DBDmut IVT, anti-RXR (DBD mutation: RXRa K156A/R161A, NR concentration 270 nM, RXRa partner concentration 90 nM)
Outline: as §1

[12] = tested on: PPARg:RXRa IVT, anti-PPARg (NR concentration 270 nM, RXRa partner concentration 90 nM)
Outline: as §1

[13] = tested on: PPARg DBDmut:RXRa IVT, anti-PPARg (DBD mutation: PPARg1 K132A/R137A, NR concentration 270 nM, RXRa partner concentration 90 nM)
Outline: as §1

[14] = tested on: PPARg DBDmut IVT, anti-PPARg (DBD mutation: PPARg1 K132A/R137A, NR concentration 270 nM)
Outline: as §1

[15] = tested on: PPARg homodimer (NR concentration 180 nM)
Outline: as §1

[16] = tested on: PXR:RXRa (NR concentration 270 nM, RXRa partner concentration 90 nM)
Outline: as §1

[17] = tested on: PXR homodimer (NR concentration 270 nM)
Outline: as §1

[18] = tested on: RARa:RXR (NR concentration 270 nM, RXRa partner concentration 90 nM)
Outline: as §1

[19] = tested on: RARa homodimer (NR concentration 270 nM)
Outline: as §1

[20] = tested on: RARb:RXRa (NR concentration 270 nM, RXRa partner concentration 90 nM)
Outline: as §1

Row | Sequence | PBM binding z-score [1] | PBM binding z-score [2] | PBM binding z-score [3] | PBM binding z-score [4] | PBM binding z-score [5] | PBM binding z-score [6] | PBM binding z-score [7] | PBM binding z-score [8] | PBM binding z-score [9] | PBM binding z-score [10] | PBM binding z-score [11] | PBM binding z-score [12] | PBM binding z-score [13] | PBM binding z-score [14] | PBM binding z-score [15] | PBM binding z-score [16] | PBM binding z-score [17] | PBM binding z-score [18] | PBM binding z-score [19] | PBM binding z-score [20]
1 | CGAACGAGGACATGAGTTGATAGCAAATGCCGAT | 0.0885 | -0.189 | -0.104 | -0.698 | -0.657 | -0.417 | 0.982 | 0.127 | 0.435 | 0.242 | 0.314 | 0.0195 | 0.334 | -0.107 | 0.0836 | -0.249 | 0.0683 | -0.232 | 0.565 | 0.496
2 | GATACAGGGTCCGCTAGAGGCCAGAGTATGGAAA | -0.588 | -0.752 | -0.713 | -1.11 | -1.38 | -0.848 | 0.112 | -0.726 | -0.417 | -1.24 | -1.31 | -0.762 | -1.66 | -1.32 | -0.788 | -0.821 | -0.331 | -0.782 | -1.34 | 0.181
3 | TCTTGTAGTTCAAGCAGGTTAAGAAAGCCTGAGT | 1.59 | 1.72 | 0.316 | 1.5 | -0.0715 | 2.02 | -0.535 | 1.65 | 2.53 | 1.94 | 1.37 | 0.625 | -0.45 | -0.0561 | 0.815 | 2.26 | 1.78 | 1.59 | 0.00762 | 2.3
4 | CGAACTAGGTCAGAACAGGACAGTGTAGGATGAT | 1.59 | 0.807 | -0.126 | 0.58 | -0.539 | 3.33 | 5.09 | 4.48 | 1.85 | 3.29 | 7.44 | 7.53 | 3.18 | 2.19 | 1.06 | 0.998 | 0.228 | 0.95 | 0.229 | 3.07
5 | CGAACTAGGTTATTGACAGGACAGTGAATAGTAA | 0.276 | 0.886 | 0.37 | 0.406 | -0.0993 | 2.09 | 2.41 | 2.12 | 0.574 | 1.47 | 5.85 | 5.11 | 0.805 | 0.514 | 0.855 | 0.198 | 0.237 | 0.554 | 0.372 | 0.837
6 | ACTATAAGTTGAGACGAGGGCAACCGATAGGTTG | 1.18 | 0.684 | -0.161 | 0.115 | -0.00417 | 0.691 | 1.01 | 0.487 | 0.313 | 0.578 | 0.251 | 0.388 | 0.373 | -0.377 | 0.181 | 3.22 | 0.715 | 1.53 | 0.18 | 1.53
7 | CCTACTGGGCCATTCAGGGGTCATTGATCATATG | 3.39 | 3.59 | 3.43 | 4.16 | -0.118 | 4.49 | 2.95 | 3.73 | 1.27 | 2.64 | 3.55 | 4.44 | -0.679 | -0.364 | 2.13 | 5.18 | 1.05 | 5.59 | 0.603 | 3.03
8 | AGAACGAGGACAATGAGTTGATAGCACGGGTGGC | -0.125 | -0.562 | -0.33 | -0.706 | -0.434 | -0.365 | 1.06 | -0.0649 | -0.0875 | -0.147 | 1.03 | 0.378 | -0.192 | -0.367 | 0.00958 | 0.277 | 1.99 | -0.176 | 0.102 | 0.775
9 | CCAGACAGGTGAGAAGGTAACCCAGCCTCGATTA | 0.179 | 0.277 | -0.0873 | 0.148 | 0.023 | 0.739 | 0.689 | 0.473 | -0.12 | 0.118 | 1.18 | 0.79 | -0.0117 | -0.618 | 0.918 | -0.0868 | 0.187 | 0.417 | 0.439 | 0.682
10 | CGAACGCGGGCATGAGTTGATAGCAAATGCCGAT | -0.653 | -0.715 | -0.461 | -0.883 | -1.24 | -0.441 | 0.36 | -0.484 | -0.861 | -0.633 | -0.0191 | -0.364 | -0.145 | -0.957 | -0.435 | -0.69 | -0.265 | -0.878 | -0.807 | -0.0245
11 | ACAACGAGGGCACGCTGAGTTGATAGCAGAGTAG | 0.762 | 0.503 | -0.519 | 0.00813 | -0.476 | 1.58 | 1.65 | 1.19 | 0.248 | 0.944 | 3.61 | 3.13 | 0.767 | 0.323 | 0.345 | 1.22 | 0.145 | 0.573 | -0.791 | 2.63
12 | CCTTACGGGTCACTGACAGGTTATAGTATTTGGA | 5.25 | 4.01 | 0.456 | 3.4 | 0.163 | 4.95 | 4.75 | 4.34 | 1.8 | 2.96 | 3.44 | 3.9 | 0.845 | 0.452 | 2.3 | 3.46 | 0.317 | 4.47 | 0.728 | 3.93
13 | AGAACGAGGGCACGCTGAGTTGATAGAAGAGTAG | 0.553 | 0.362 | -0.441 | 0.106 | -0.925 | 2.09 | 2.05 | 1.54 | 0.398 | 1.11 | 3.93 | 3.46 | 0.756 | 0.00527 | 0.193 | 1.28 | -0.0963 | 0.661 | -0.807 | 2.31
14 | TCAAGTAGGTTACCAATGGGGCATTCAGCTTTCT | 0.176 | 1.6 | -0.145 | 1.17 | -0.449 | 2.16 | 2.1 | 2.92 | 3.34 | 3.02 | 6.09 | 5.24 | 0.706 | -0.182 | 0.999 | 0.326 | -0.278 | 0.518 | 0.134 | 1.27
